Consider ten compounds from PubChem BioAssay (Tox21).

A short description of test [1]: qHTS assay to identify small molecule antagonists of the vitamin D receptor (VDR) signaling pathway - cell viability counter screen (AID 743225). Further: nearly all actives have a fitted effect of over 50% in size. An outline of the steps: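 VDR-bla HEK 293T cells, 4 h pre-incubation at 37C, then compound plus 1-alpha,25-dihydroxyvitamin D3 (3 nM final) for 16 h. After the beta-lactamase FRET read, CellTiter-Glo was added to the same wells; luminescence after 30 min at room temperature.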

Test [2] is described as follows: qHTS assay to identify small molecule agonists of the NFkB signaling pathway - cell viability counter screen (AID 1159515; calls by dose curve; further: series mostly up to about 61 µM; nearly all actives have a fitted effect of over 55% in size). In a few lines: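 Parallel cytotoxicity counter screen in ME-180 cells carrying an NFkB-response-element beta-lactamase reporter, 2,000 cells/well. Compound exposure lasted 5 hr at 37 C, 5% CO2. Cell viability was quantified by CellTiter-Glo luminescence.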
(In general: In qHTS, concentration-response curves come from the screen itself.)

Test [3] is described as follows: qHTS assay to identify small molecule agonists of the endoplasmic reticulum stress response signaling pathway (AID 1159516; active means well fitted activation curve with a large enough effect in the signal ratio in the repeat runs, not every such curve was filed as active; the % refers to the signal ratio). An outline of the steps:
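Using a HeLa line with an ESRE-driven beta-lactamase gene, agonist activity was measured by FRET substrate fluorescence (460 and 530 nm emission) after cells were treated with compounds for 5 hr at 37 C and 5% CO2.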

Test [4] can be described thus: qHTS assay to identify small molecule agonists of the endoplasmic reticulum stress response signaling pathway - cell viability counter screen (AID 1159517; calls by dose curve;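 further: HeLa cells carrying an ER stress response element beta-lactamase reporter; series mostly up to about 61 µM; nearly all actives have a fitted effect of over 50% in size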). In a few lines: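 In parallel with the ESRE reporter read, cytotoxicity was scored by CellTiter-Glo luminescence (30 min, room temperature) on HeLa ESRE-bla cells dosed for 5 hr.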
Test [5] in a line: qHTS assay to identify small molecule antagonists of the retinoid-related orphan receptor gamma (ROR-gamma) signaling pathway - cell viability counter screen (AID 1159520). Further: nearly all actives have a fitted effect of over 50% in size. An outline of the steps:
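Tet-on ROR gamma CHO cells were given compounds for 2 hr, then doxycycline hyclate at 1 uM final, and incubated 16 hr at 37 C. Viability was measured as ATP content by CellTiter-Glo luminescence.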

Test [6] deals with Nuclear receptor ROR-gamma (Homo sapiens) (UniProt P51449). The test is described as follows: qHTS assay to identify small molecule antagonists of the retinoid-related orphan receptor gamma (ROR-gamma) signaling pathway (AID 1159521;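 further: CHO cells with doxycycline inducible ROR-gamma driving an RORE luciferase reporter; top concentration of the series differs between compounds; nearly all actives have a fitted effect of over 50% in size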). An outline of the steps: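 Tet-on RORγ CHO cells carrying a ROR response element–luciferase reporter were pretreated with compounds for 2 h, then induced with 1 uM (final) doxycycline hyclate for 16 h at 37 C. Antagonism was read as decreased ONE-Glo luminescence.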

Test [7] can be described thus: qHTS assay to identify small molecule agonists of the AP-1 signaling pathway - cell viability counter screen (AID 1159525; calls by dose curve; further: nearly all actives have a fitted effect of over 55% in size). An outline of the steps:
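Same-well cytotoxicity counter screen of the Tox21 10K library in ME-180 cells. The readout is ATP-dependent luminescence after 5 h compound treatment. Data are normalised to DMSO and tetra n-octyl ammonium bromide controls.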

Test [8] in a line: qHTS assay to identify small molecule agonists of the AP-1 signaling pathway (AID 1159526; calls by dose curve).
The target of test [9] is Retinoic acid receptor RXR-alpha (Homo sapiens) (UniProt P19793). Description: qHTS assay to identify small molecule agonists of the RXR signaling pathway (AID 1159527; calls by dose curve; further: nearly all actives have a fitted effect of over 35% in size; further: potency means the concentration at half of the fitted maximal effect). In a few lines:
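GeneBLAzer RXR-alpha-UAS-bla HEK 293T cells in medium with 2% charcoal-stripped FBS, pre-incubated 5 hr at 37 C, then exposed to compounds 16 hr. Beta-lactamase reporter read by FRET substrate, 2 hr room temperature, 460/530 nm emission.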

Test [10] is described as follows: qHTS assay to identify small molecule agonists of the RXR signaling pathway - cell viability counter screen (AID 1159529). An outline of the steps: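 RXR-alpha-UAS-bla HEK 293T cells in medium with 2% charcoal-stripped FBS were preincubated 5 hr, then exposed to compounds for 16 hr at 37 C. Viability was read as CellTiter-Glo luminescence after 30 min at room temperature.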

Test [11] can be described thus: qHTS assay to identify small molecule antagonists of the retinoid acid receptor (RAR) signaling pathway - cell viability counter screen (AID 1159551). Further: nearly all actives have a fitted effect of over 35% in size. In a few lines: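 ATP-based viability, C3RL4 cells, 6 h at 37 C with 1 uM final retinol co-added after compound; luminescence read 30 min post CellTiter-Glo, RT.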
Test [12] is described as follows: qHTS assay to identify small molecule agonists of the retinoic acid receptor (RAR) signaling pathway (AID 1159553). An outline of the steps: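 Quantitative high-throughput format: the Tox21 10K library was tested on C3RL4 RARE-luciferase cells for 6 hr at 37 C and 5% CO2, with luminescence measured after a 30 min room-temperature reagent step.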
Test [13] can be described thus: qHTS assay to identify small molecule antagonists of the retinoic acid receptor (RAR) signaling pathway (AID 1159552; further: nearly all actives have a fitted effect of over 50% in size). An outline of the steps: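 RARE-luc C3RL4 cells; cpds + 1 uM (final) retinol, 6 hr, 37 C/5% CO2; luciferase reagent, 30 min RT, luminescence readout. Inhibitors of retinol-driven signal scored.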
Test [14] can be described thus: qHTS assay to identify small molecule antagonists of the estrogen related receptor (ERR) signaling pathway - cell viability counter screen (AID 1224818). Further: series mostly up to about 46 µM. In a few lines: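 Quantitative high-throughput viability counter screen in ERR cells. Compounds (DMSO) incubated 17.5 h at 37 C; read-out was CellTiter-Fluor fluorescence.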
A short description of test [15]: qHTS assay to identify small molecule antagonists of the estrogen related receptor signaling pathway with the pleiotropic PPARgamma coactivator (PGC) cell viability counter screen (AID 1224822; further: series mostly up to about 46 µM). In a few lines:
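Cytotoxicity in the PGC/ERR cell line is assessed with CellTiter-Fluor, read as fluorescence intensity 30 min after reagent addition, following 17.5 h compound treatment at 37 C.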

Test [16] can be described thus: qHTS assay to identify small molecule antagonists of the estrogen related receptor (ERR) signaling pathway from Tox21 library - cell viability counter screen (AID 1224834). Further: nearly all actives have a fitted effect of over 30% in size. In a few lines: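 Compounds in DMSO were pinned onto ERR cells that had been incubated for 6 h, and the plates were held at 37 C for 17.5 h. CellTiter-Fluor reagent was then added and fluorescence was measured after 30 min.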

Structures are written as SMILES. Records with an inconclusive call do not appear. A number with no mark means an inactive call. Calls of active or inactive are those of the source. Unless noted, the call rests on the fitted dose curve; in most records, active means well fitted curve in the direction sought with a large enough effect in the repeat runs; inconclusive means weak or mixed curves; inactive means no such curve, though single readings can be large; an effect the other way counts as inactive or inconclusive.

Retinoic acid receptor RXR-alpha (Homo sapiens), sequence (P19793 whole entry, looked up): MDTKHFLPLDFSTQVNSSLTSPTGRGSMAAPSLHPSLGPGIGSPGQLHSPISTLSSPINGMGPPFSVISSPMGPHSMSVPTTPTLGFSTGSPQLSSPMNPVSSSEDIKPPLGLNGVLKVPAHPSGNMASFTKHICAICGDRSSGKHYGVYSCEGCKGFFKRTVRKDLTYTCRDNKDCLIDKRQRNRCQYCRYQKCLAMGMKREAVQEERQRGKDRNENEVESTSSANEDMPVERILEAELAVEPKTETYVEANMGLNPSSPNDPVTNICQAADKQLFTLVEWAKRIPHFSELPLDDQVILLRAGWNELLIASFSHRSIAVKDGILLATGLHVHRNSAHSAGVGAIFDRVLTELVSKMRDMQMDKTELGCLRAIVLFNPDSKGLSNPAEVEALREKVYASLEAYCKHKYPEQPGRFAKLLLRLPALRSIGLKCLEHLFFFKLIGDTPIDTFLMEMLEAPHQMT

Consider `CCN(Cc1ccccc1)c1ccccc1`, for which the compound was called inactive in test [1], in test [2], in [3], in [4], in [5] and in [7]. The compound was classed as inactive in test [8] and in [11]. Besides, the Potency entry in test [6], in test [9], in test [10] and in [12] was “inactive” in each case.
With `COc1cc2c(cc1OC)-c1cc3ccc(OC)c(OC)c3c[n+]1CC2`, the compound was called inactive in [2], in [3], in [4], in test [5], in [7] and in test [8]. The compound was called inactive in test [11]. Besides, the Potency result in test [6], in [9] and in test [10] was “inactive” throughout.
For `O=C(c1ccccc1O)c1ccccc1O`, the compound was classed as inactive in test [1], in test [2], in test [3], in test [4], in [5] and in test [7]. In addition, the result in test [8] and in test [11] was inactive. Moreover, the Potency entry in test [6], in test [9], in test [10] and in test [13] was “inactive” throughout.
On to `NO`, for which the outcome in test [1], in [2], in test [3], in [4], in test [5] and in test [7] was inactive. In addition, the call in test [8], in test [11], in test [14] and in test [15] was inactive. Further, the Potency result in test [6], in test [10], in [12] and in [16] was “inactive” throughout. Moreover, the Potency in test [9] is 44.5 µM (active).
Consider `Cc1ncc([C@@H](CCCCCCc2ccc3c(n2)NCCC3)CC(=O)O)cn1`, for which the compound was called inactive in [2], in [3], in test [4], in test [5], in test [7] and in test [8]. Moreover, the compound was classed as inactive in test [11]. Further, the Potency entry in test [6], in test [9] and in [10] was “inactive” each time.
On to `C[N+]1(C)CCCC(OC(=O)C(O)(c2ccccc2)c2ccccc2)C1` (stereo unspecified), for which the compound was called inactive in test [1], in [2], in [3], in test [4], in test [5] and in test [7]. In addition, the outcome in test [8] and in [11] was inactive. Further, the Potency entry in test [6], in test [9], in [10], in [12] and in [16] was “inactive” in each case.
Take `CCCCCCCC1CCCC1=O` (stereo unspecified): the call in test [1], in test [2], in test [3], in [4], in [5] and in test [7] was inactive. For the same compound, the compound was classed as inactive in test [8] and in [11]. The Potency result in test [6], in [9], in test [10], in [13] and in test [16] was “inactive” in each case.
Consider `CCOC(=O)CCC(=O)OCC`, for which the compound was classed as inactive in [1], in [2], in test [3], in test [4], in test [5] and in test [7]. The compound was called inactive in test [8] and in [11]. The Potency result in [6], in test [9], in test [10], in test [13] and in test [16] was “inactive” each time.
As for `[Ca+2]`, the outcome in [2], in test [3], in [4], in test [5], in test [7] and in test [8] was inactive. In test [11], the compound was called inactive. Further, the Potency result in [6], in test [9] and in test [10] was “inactive” throughout.
In the case of `CC(C)(C)OC(=O)c1cccc(N)c1`, the call in test [1], in test [2], in [3], in test [4], in test [5] and in [7] was inactive. In addition, the compound was called inactive in test [8] and in [11]. Besides, the Potency entry in [6], in [9], in [10], in [13] and in test [16] was “inactive” throughout.
